GLP-1R agonist – activates the human GLP-1 receptor. P43220. HEK293 GLP-1R CRE-luciferase, luminescence, 4-6 h; cells express a hypersensitive GLP-1R form. Potency, µM (titrated, usually from 45.6 µM), without a hit: top-dose activation, most hits filed as activators. actives 0.007% (n = 380,000); further: potency means the concentration at half of the fitted maximal effect; % of control where 0% means no effect
Target sequence (P43220 whole entry, looked up): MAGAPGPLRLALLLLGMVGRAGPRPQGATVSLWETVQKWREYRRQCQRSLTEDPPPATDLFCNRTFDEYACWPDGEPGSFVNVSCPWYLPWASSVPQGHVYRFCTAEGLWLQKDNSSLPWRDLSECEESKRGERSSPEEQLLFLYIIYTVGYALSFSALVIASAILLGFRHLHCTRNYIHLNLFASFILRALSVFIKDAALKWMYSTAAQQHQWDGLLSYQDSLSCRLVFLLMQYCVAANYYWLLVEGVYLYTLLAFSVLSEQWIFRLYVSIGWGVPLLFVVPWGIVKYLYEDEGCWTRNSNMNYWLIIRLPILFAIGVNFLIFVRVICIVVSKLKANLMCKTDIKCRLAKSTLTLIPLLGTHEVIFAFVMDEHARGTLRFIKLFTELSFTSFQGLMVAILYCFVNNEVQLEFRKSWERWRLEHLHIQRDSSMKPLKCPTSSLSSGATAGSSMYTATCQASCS
GLP1R inv ag – acts as inverse agonist at human GLP-1 receptor; P43220; HEK293 GLP-1R CRE-luciferase, luminescence, 24 h; GLP-1R form is constitutively active; Potency, µM (series often up to 38.3 µM), without a hit: at the highest dose activity change, negative = inhibition, actives largely listed as inhibitors; actives 1.6% (n = 410,000); AID 624417; further: potency means the concentration at half of the fitted maximal effect; on the % scale 0 is the no-effect control and ±100 the full control effect; nearly all actives have a fitted effect of over 55% in size
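GLP-1R inverse agonism mode: basal reporter luminescence in engineered HEK293 cells measured after one day of compound exposure at 37 deg C, with a 12 min room-temperature detection step.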
Mm-Cpn inhibitor – inhibitors of Methanococcus maripaludis chaperonin TRiC (MmCpn) | Potency, µM (series often up to 76.9 µM), without a hit: top-dose activity, negative = inhibition, usual class: inhibitors | AID 504842 | actives 0.031% (n = 330,000) | purified Mm-Cpn ATPase, ADP Transcreener TR-FRET; further: potency means the concentration at half of the fitted maximal effect; on the % scale 0 is the no-effect control and ±100 the full control effect; nearly all actives have a fitted effect of over 80% in size
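Inhibition of chaperonin ATP hydrolysis is measured as reduced ADP production, detected by competitive TR-FRET in which signal falls with ADP. Final enzyme 25 nM and ATP 10 uM, reacted 30 min at 37°C.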
uPA generation – inhibitors of cell surface uPA generation | cell surface uPA generation assay, qHTS | Potency, µM (highest dose often 38.3 µM), without a hit: top-dose activity change, negative = inhibition, usual class: inhibitors | actives 0.31% (n = 330,000) | AID 540303; active means well fitted inhibition curve with a large enough effect; inconclusive means small, poorly fitted or top-dose-only effect; inactive means no such curve, though single readings can be large or run the other way; tested in mouse RAW 264.7 cells; further: potency means the concentration at half of the fitted maximal effect; on the % scale 0 is the no-effect control and ±100 the full control effect; nearly all actives have a fitted effect of over 55% in size
HEK293 tox – cytotoxic in the GLP-1 receptor inverse agonist counter-screen; HEK293 cAMP-luciferase reporter cells, luminescence, 24 h; Potency, µM (series often up to 38.3 µM), for inactives: at the top dose activity change, negative = inhibition, most hits filed as inhibitors; actives 0.13% (n = 410,000);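 further: loss of luciferase light is scored as toxicity; potency means the concentration at half of the fitted maximal effect; on the % scale 0 is the no-effect control and ±100 the full control effect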
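A 23 nL compound transfer followed 12 hours of cell culture at 37 deg C; exposure then lasted 24 hr. Luciferase assay detection reagent was dispensed and plates read for luminescence after a 12 min room-temperature wait.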
CCT chaperon mod – modulators of cytosolic chaperonin (CCT/TRiC) activity; purified chaperonin ATPase assay, HTRF ADP detection, 30 min; activity change, % (test concentration not listed), hits read low; actives 0.3% (n = 360,000); AID 651819; in the data active means activity change below about -30%; further: on the % scale 0 is the no-effect control and ±100 the full control effect
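We incubate TRiC, 40 or 20 nM final, with library compounds at 76 uM and 10 uM ATP for 30 min at 37 °C. ADP formed is detected with Transcreener HTRF reagents after 30 min at room temperature.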
Numbers without * were called inactive; ? = inconclusive; · = no result given; ! = not active in a repeat; [ ] = remark or other dose. Compounds with a hit are over-represented: about 2.2% of the library has one in this group of screens. Unless noted, the call rests on the fitted dose curve; in most records, active means well fitted curve in the direction sought with a large enough effect; inconclusive means small, poorly fitted or top-dose-only effect, or another doubt; inactive means no such curve, though single readings can be large; an effect the other way counts as inactive or inconclusive.

SMILES	GLP-1R agonist	GLP1R inv ag	Mm-Cpn inhibitor	uPA generation	HEK293 tox	CCT chaperon mod
COc1cc(-c2nnc(CSc3nnc(Nc4ccc(C(C)C)cc4)s3)o2)cc(OC)c1OC	11.3%	?	0.8%	19.9%	11.2µM*	1.1
Cc1ccccc1C(=O)N1CCC(C(=O)Nc2nccs2)CC1	3.2%	-10.0%	3.9%	7.4%	-16.5%	-1.9
OCC1(O)OC[C@@H](O)[C@H](O)[C@@H]1O (stereo partly drawn)	1.8%	·	·	·	·	·
CCc1ccc(NC(=O)c2ccc(F)c(S(=O)(=O)NCC3COc4ccccc4O3)c2)cc1 (stereo not drawn)	-7.0%	5.01µM*	1.1%	?	?	-2.1
c1ccc(-c2cc3nc(NCC4CC4)nc(NCC4CCCCC4)c3s2)cc1	-4.7%	2µM*	·	·	?	-2.2
COc1ccc(S(=O)(=O)N(C)C)cc1NCC(=O)Nc1ccc(Br)c(C)c1	9.3%	11.2µM*	1.1%	6.4%	-6.5%	1.4
N#Cc1c(NC(=O)C2CC(c3ccccc3Cl)=NO2)sc2c1CCC2 (stereo not drawn)	-8.8%	0.0%	1.2%	-5.2%	-2.8%	-92.4*
CCc1nnc(SCc2ccc(F)cc2Cl)c2cc3sc(C)cc3n12	·	1.7%	·	·	5.9%	·
Cc1onc(-c2ccccc2)c1C(=O)O/N=C(\N)c1ccc([N+](=O)[O-])o1	14.1%	2.1%	2.6%	4.47µM*	2.6%	-0.7
COc1cc(/C=N/Nc2nc(Nc3ccc(C)cc3)nc(-n3nc(C)cc3C)n2)cc(OC)c1OC	6.9%	?	2.1%	·	4.47µM*	0.9
O=C(Nc1ccc([N+](=O)[O-])cc1)C(c1ccccc1)c1ccccc1	-1.6%	2.24µM*	·	·	-17.6%	0.5
CCOC(=O)C1=C(CN2CCN(c3ccccc3OC)CC2)NC(=O)NC1c1ccccc1 (stereo not drawn)	-2.7%	-27.4%	·	·	-4.2%	·
COC(=O)c1ccc(/C=C2/SC(=S)N(CCCC(=O)Nc3ccc(O)cc3)C2=O)cc1	-2.0%	7.94µM*	0.8%	-20.4%	?	3.2
COc1ccc2nc(SCC(=O)c3c(C)[nH]c4ccccc34)nc(C)c2c1	-1.2%	0.1%	·	·	-1.3%	·
CC1CCc2c(sc(NC(=O)/C=C/c3cccs3)c2C(=O)O)C1 (stereo not drawn)	-3.8%	-12.9%	-2.8%	10µM*	-17.4%	1.8
O=C(CC1C(=O)N(c2ccccc2)C(=O)N1Cc1ccc(F)cc1)Nc1cccc(F)c1 (stereo not drawn)	·	?	·	·	-9.6%	·
Clc1cccc(CN2C3=NCCCN3c3ccccc32)c1	0.1%	-28.5%	0.9%	?	-8.6%	2.5
Cc1ccc(NC(=O)C(NC2CCCc3ccccc32)c2ccccc2)cc1Cl (stereo not drawn)	0.4%	?	0.1%	1.2%	11.2%	-2.6
CN(C)c1ccc(NC(=O)CSC2=Nc3ccccc3C3=NC(CCC(=O)NCc4cccs4)C(=O)N23)cc1 (stereo not drawn)	·	5.62µM*	·	·	-0.2%	·
Cc1ccc(Cl)cc1Nc1nc(-c2sc(NC(=O)c3ccco3)nc2C)cs1	-5.6%	?	-16.5%	7.94µM*	-18.9%	0.1
CCCCCCN1C[C@@H](n2cc(COC(=O)c3ccccc3)nn2)[C@H](O)C[C@@H]1c1ccc(OC)cc1	-3.1%	14.1µM*	·	·	-22.7%	-2.9
Cn1c(CCN2CCCCC2)nc2cc(NC(=O)COc3ccc(Cl)cc3)ccc21	11.1%	?	0.6%	?	?	-1.4
C[C@H](CO)N1C[C@H](C)[C@@H](CN(C)S(C)(=O)=O)Oc2c(NC(=O)Nc3ccc(C(F)(F)F)cc3)cccc2C1=O	2.7%	5.6%	1.1%	-5.4%	8.6%	-1.8
Cc1ccccc1C(=O)N1CC/C(=N/OS(=O)(=O)O)c2ccc(Cl)cc21	3.4%	·	·	·	·	·
CC(C)(C)c1ccc(Cn2c(=O)cnc3ccccc32)cc1	7.5%	5.01µM*	1.1%	-14.3%	?	0.5
SMILES	GLP-1R agonist	GLP1R inv ag	Mm-Cpn inhibitor	uPA generation	HEK293 tox	CCT chaperon mod
CC(NC(=O)c1cc(COc2ccc3ncccc3c2)on1)c1ccc(F)cc1 (stereo not drawn)	9.6%	1.78µM*	1.5%	?	-7.3%	0.4
CCOc1ccc(OCCCC(=O)N(C)CC(=O)Nc2ccccc2Br)cc1	0.2%	-23.8%	1.5%	-2.0%	-2.2%	0.0
CC(=O)NCCC(=O)N1CCc2c([nH]c3ccccc23)C1c1cccc(C)c1 (stereo not drawn)	0.2%	?	1.2%	-0.1%	-2.5%	-2.3
CCOC(=O)C(Oc1ccc2c(-c3ccccc3)cc(=O)oc2c1)c1ccccc1 (stereo not drawn)	14.2%	11.2µM*	-0.8%	-6.4%	23.6%	1.2
CCOc1cc(C(=O)OC(C)C(=O)Nc2ncc(Cl)cc2Cl)ccc1OCC(=O)N1CCOCC1 (stereo not drawn)	9.3%	11.0%	-0.8%	8.91µM*	16.9%	-2.7
Cc1ccc(/C=C/c2nc3ccccc3c(=O)[nH]2)cc1	0.5%	?	1.0%	?	3.9%	-1.5
Oc1ccc(COC2CCCC2)c2cccnc12	·	·	-0.8%	·	·	·
COc1ccc(CCC(=O)Nc2cccc(S(=O)(=O)N3CCOCC3)c2)cc1OC	11.6%	-7.2%	0.5%	-5.5%	-12.6%	-3.2
COc1cc(OC)c(NC(=O)N2CCc3cc(OC)c(OC)cc3C2CC(=O)O)cc1Cl (stereo not drawn)	·	-13.8%	·	·	-2.8%	·
COc1cc(OC)cc(C(=O)NCCOC23CC4CC(CC(C4)C2)C3)c1	5.9%	10µM*	-4.2%	-9.8%	0.5%	-3.4
COc1ccccc1CNc1nc(NCCOc2ccccc2)c2sccc2n1	-6.8%	?	·	·	?	-2.1
COC(=O)c1c(-c2ccc(OC)cc2)sc2cc3c(cc12)OCO3	11.4%	37.6%	50.1µM*	-3.4%	12.7%	-2.0
CC(C)N(Cc1nc(-c2ccc(Cl)cc2)no1)C(=O)CCC1CCCC1	-0.6%	10µM*	1.7%	9.8%	9.2%	-0.2
COC(=O)CN1C(=O)CSc2ccc(S(=O)(=O)Nc3cccc(C)c3)cc21	·	-6.5%	·	·	7.9%	·
CCOC(=O)c1[nH]c(C)c(C(=O)Nc2ccc(C)c(C)c2)c1C	7.2%	-15.6%	1.1%	?	-10.7%	-2.6
COc1ccc(NC(=O)CC2NCCNC2=O)c(OC)c1 (stereo not drawn)	·	1.1%	·	·	7.7%	·
COC(=O)c1cc(=O)n(Cc2cccs2)c(=Nc2ccc(F)cc2)s1	-5.0%	3.55µM*	0.6%	?	?	-0.2
CCN(CC)CC(O)Cn1c2ccccc2c2ccccc21 (stereo not drawn)	17.9%	?	3.1%	1.7%	15.8%	-1.5
COc1ccccc1NC(=O)C1=C(C)Nc2ncnn2C1c1cccn1C (stereo not drawn)	-0.8%	11.0%	·	·	-2.9%	·
